The values that follow come from PubChem BioAssay AID588676 (Johns Hopkins Ion Channel Center, 2011).

The structures appear in SMILES notation. Among all 310,000 compounds or so, about 3,900 (1.3%) were called active.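 How the source made its calls: active means calcium-response B-score plate-corrected more than 3 library SD below zero, starting fluorescence within 5 deviations, no agonist response on first addition; inactive means the rest.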 Many of the other results were omitted from the sample, so actives are more common in it than they were.

This assay deals with Mas-related G-protein coupled receptor member X1 (Homo sapiens) (UniProt Q96LB2). The assay can be described thus: antagonists of human MrgX1 receptor, primary screen, HEK293 cells, Fluo-4 calcium flux (AID 588676).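 On B-score: peak minus trough fluorescence over baseline after final BAM8-22 challenge near maximal dose.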 The following applies: Fluo-4, BAM8-22 antagonism, at 10 µM; stronger effect = lower value.
Mas-related G-protein coupled receptor member X1 (Homo sapiens), sequence (Q96LB2 whole entry, looked up): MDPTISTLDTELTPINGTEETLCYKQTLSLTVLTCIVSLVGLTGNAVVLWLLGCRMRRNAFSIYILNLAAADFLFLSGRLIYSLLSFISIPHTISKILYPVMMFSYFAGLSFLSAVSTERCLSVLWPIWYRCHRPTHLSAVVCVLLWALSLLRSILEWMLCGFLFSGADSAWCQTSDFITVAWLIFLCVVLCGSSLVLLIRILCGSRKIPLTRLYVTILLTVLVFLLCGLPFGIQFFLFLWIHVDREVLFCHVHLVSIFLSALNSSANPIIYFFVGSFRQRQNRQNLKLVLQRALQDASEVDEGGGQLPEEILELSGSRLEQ
As to `COc1ccc(S(=O)(=O)NCc2ccc(C(=O)N3CCC4(CC3)OCCO4)cc2)cc1`, the B-score is -6.08 (active).
Next, `COC(=O)C1=C(c2cc3ccccc3o2)C[C@@H]2CC[C@H]1N2C(=O)NC1CCCCC1`: “inactive”; `COc1ccc(-c2nc(CS(=O)CC(=O)N3CCC4(CC3)OCCO4)c(C)o2)cc1` (stereo not given): “inactive”.
The same measure for `CCOC(=O)C1=C(C)OC(N)=C(C(=O)OC)C12C(=O)Nc1ccc(Br)cc12` (stereo not given): “inactive”; for `CCCCCn1c(=O)c(C(=O)NCc2ccccc2)c(O)c2ccccc21`: -6.52 (active).
Next, `CCCCCn1c(=O)c(C(=O)NCc2ccccn2)c(O)c2ccccc21`: “inactive”; `CC(C)c1ccc(OCC(=O)N2CCN(C)CC2)c(Br)c1`: “inactive”.
In the case of `Cc1ccc(-n2c(O)c(C=NCC3CCCO3)c(=O)[nH]c2=O)c(C)c1` (stereo not given), the B-score entry is “inactive”.
Next, `O=C(CCN1CCCCC1)NCC(=O)Nc1ccc(Br)cc1C(=O)c1ccccc1`: -5.59 (active); `CNCC(O)c1cc(F)c(OCc2ccccc2)c(OCc2ccccc2)c1F` (stereo not given): “inactive”.
Next, `Cc1cccc(NC(=O)N2CC3CC(C2)c2cccc(=O)n2C3)c1` (stereo not given): “inactive”.
Consider `CCOC(=O)C1SC2(C(F)(F)C(F)F)CC1(O)c1c(c(OC)c3occc3c1OC)O2` (stereo not given), for which the B-score result was “inactive”.
Regarding `CCCCCCCCCCCCn1ccc(=N)cc1`, the B-score is -5.32 (active).
Consider `COc1ccccc1C1=NCc2nnc(CSC)n2-c2ccc(Cl)cc21`, for which the B-score entry is “inactive”.
Next, `COc1ccccc1N1CCN(C(CNC(=O)Oc2ccccc2)c2cccnc2)CC1` (stereo not given): “inactive”.
Next, `COc1ccc(NC(=O)N2CCC3(CC2)OCCO3)c(OC)c1`: “inactive”; `CCOC(=O)C(O)(c1ccc(N=Cc2ccccc2O)c(C)c1)C(F)(F)F` (stereo not given): “inactive”; `CN1CCN(C(=S)SCC(=O)Nc2ccc(Cl)cc2C(=O)c2ccccc2)CC1`: “inactive”.
Next, `CCCCn1c(=O)c(C(=O)Nc2ccccc2Cl)c(O)c2ccccc21`: “inactive”.
As to `O=C(CN1CCCCC1)Nc1ccc(Br)cc1C(=O)c1ccccc1Cl`, the B-score result is “inactive”.
